Results on 22 sequences are retold here after the supplement of paper PMC6555819.

This assay has as its system PPARg:RXRa 270nM:90nM, anti-RXR (NR concentration 270 nM, RXRa partner concentration 90 nM). The assay can be described thus: PBM binding z-score (relative to random genomic background probes); higher = stronger binding; sequences stand for … in GC…GCGATTGACAGCGTAGAATGAAGG
The gist of the method: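 Ligand-free nuclear receptor dimers were applied to custom Agilent 4×180K protein-binding microarrays whose double-stranded probes carried direct-repeat seeds, single-nucleotide variants, half-site ablations and random human genomic background sequences in 34-nt variable regions. Incubation lasted 1 h. Binding z-scores were computed against the random background probes from regression-normalized fluorescence.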
With GCTAGCAGGCCATTTGAGTCACTCAATGACGGGC, the PBM binding z-score was -0.7.
With TAGCCTAGGTCATTCAGGGGCCAGTATAGAAAGC the figure was 2.59; with ATCTCTAGTTAAAGTTCAGTGAAAGATCGATAGA, 3.2; with ATATGTAGGTTAGCTGGGTTCATTCAGACTAGGC, 3.74.
The figure for TCTATTAGTTCATTAGGGCAACCGAAACAGCGGA is 2.92; for CCTGCTAGGTCATGGTCCGCTAATCTACAGTATG it is 2.78.
As for TGTAGCAGGCCAGAGGGTCACTCAAGAGGTACGG, the PBM binding z-score was determined as 2.46.
With CGAACTAGGTCAGAACAAGACAGTGAAGGATGAT the figure was 4.3.
With ATCTCTAGGTAACAAGTTGAGTGAAAGAGAGGAC the figure was 1.76.
With AGTCAAAGCTCAGGACGAGGTAACGTAAAGCACG the figure was -0.305; with ACTAGTTGGTCAGCTGAGGTCAGACACAATTCGG, 1.07.
Consider CCTTACGGGTCACGCGGTTATAGCACGACGAGCG, for which the PBM binding z-score came to 6.24.
Sequence TCTTGTAGAGCAAGCAGGTTAAGAAAGCCTGAGT registered a PBM binding z-score of 0.511.
As for ATACCAAGGGGATCGTGAGGTCGTTGATACTAAC, the PBM binding z-score was -0.0276.
AGTCAAAGTTCAGGTCGAGGTAACGTAAAGCACG returned a PBM binding z-score of 4.74.
For CCAGACAGGTGAGAAGGTAACCCAGCCTCGATTA, the PBM binding z-score worked out at 0.473.
With CCTAGCAGGCCAATCTGGGTCACTCAAGGCTTGA, the PBM binding z-score amounted to 2.6.
With TCATATAGGTACAGGTGAAAGTCGAACGATATGA the figure was 2.41.
Regarding CAAACTAGGTCAAGGACAAAGTCGGTTTGTGCCA, the PBM binding z-score worked out at 6.74.
The sequence TCAAATAGGTAATACAGGTGAAAGTCGGCATCTA yielded a PBM binding z-score of 2.72.
With GCTTGTAGATCGAGGTTAAGAAAGACTAAGCTAA the figure was 0.648.
ACTATTAGTTCAGACGAGGGCAACCGATAGGTTG came in with a PBM binding z-score of 0.191.
